Data: PubChem BioAssay AID1362 (SRMLSC, 2008)
About 4,000 (2.1%) of roughly 190,000 compounds were called active. Cut-off read from the data, not from the text of the source: active = inhibition above about 58%; inactive = the rest, inconclusive results apart; tested in S. cerevisiae. For the sample, actives were picked, then their nearest neighbours and some compounds at random.

Assay: growth inhibition of WT strain, primary screen, mitochondrial fusion inhibitor project, WT and mutant strains, chemical genetic (AID 1362)
Conditions: mitochondrial fusion phenotypic screen, at 10 µM
[1] = WT strain, growth inhibition, stronger effect = higher value

## O=C(CSc1ncn[nH]1)NCc1ccc2c(c1)OCO2
[1]
  inhibition: -7.65% (inactive)
Mutant strain inhibition
  inhibition: 6.4%

## O=c1[nH]c(CN2CCOCC2)nc2scc(-c3ccccc3)c12
[1]
  inhibition: 5.72% (inactive)
Mutant strain inhibition
  inhibition: -6.95%

## CCN1CCC2(CCN(Cc3cn[nH]c3-c3ccc(OC)c(F)c3)C2)C1 (configuration not stated)
[1]
  inhibition: -2.46% (inactive)
Mutant strain inhibition
  inhibition: -5.08%

## CCN(CC)S(=O)(=O)c1ccc(Cl)c(NC(=O)c2ccncc2)c1
[1]
  inhibition: -7.6% (inactive)
Mutant strain inhibition
  inhibition: -15.4%

## CC(C)c1ccc(OCC(O)Cn2cnc3ccccc32)cc1 (configuration not stated)
[1]
  inhibition: 95.7% (active)
Mutant strain inhibition
  inhibition: 0.12%

## Cc1cccc(C)c1OCC(O)CN1CCCCC1 (configuration not stated)
[1]
  inhibition: -0.96% (inactive)
Mutant strain inhibition
  inhibition: 0.39%

## CCCCc1nc(NCCN)c(C#N)c2c1CSC(C)(C)C2
[1]
  inhibition: 85.3% (active)
Mutant strain inhibition
  inhibition: 31.7%

## Cc1cc(C)cc(C(=O)NC2C(=O)N3C(C(=O)O)=C(CSc4nnc(C)s4)CSC23)c1 (configuration not stated)
[1]
  inhibition: 4% (inactive)
Mutant strain inhibition
  inhibition: -0.51%

## C/C(=N\NC(=O)c1cccc(N2CCCC2=O)c1)c1ccc(N)cc1
[1]
  inhibition: -2.44% (inactive)
Mutant strain inhibition
  inhibition: -3.4%

## COc1cccc2cc(S(=O)(=O)c3ccc(C)cc3)/c(=N/NS(=O)(=O)c3ccc(C)cc3)oc12
[1]
  inhibition: -19.1% (inactive)
Mutant strain inhibition
  inhibition: 0.47%

## C=CCOc1c(CNn2cn[nH]c2=S)cccc1OC
[1]
  inhibition: -4.69% (inactive)
Mutant strain inhibition
  inhibition: -6.27%

## Cc1cc(C)n(-c2nnc(N3CCN(c4ccccc4)CC3)nn2)n1
[1]
  inhibition: 12.1% (inactive)
Mutant strain inhibition
  inhibition: 10.8%

## NS(=O)(=O)c1ccc(CCNC(=O)c2ccc([N+](=O)[O-])cc2[N+](=O)[O-])cc1
[1]
  inhibition: -6.04% (inactive)
Mutant strain inhibition
  inhibition: -5.86%

## CCOC(=O)c1c(C)[nH]c2c1-c1ccccc1C(=O)C2=O
[1]
  inhibition: 46.9% (inactive)
Mutant strain inhibition
  inhibition: 15%

## Cc1ccc(C(=O)/C=C/c2c(C)nn(-c3ccccc3)c2Cl)cc1
[1]
  inhibition: 59.5% (active)
Mutant strain inhibition
  inhibition: -6.72%

## Cc1nc2ccccc2nc(C)c1=NOCc1ccc(Cl)cc1Cl
[1]
  inhibition: 67.9% (active)
Mutant strain inhibition
  inhibition: 2.92%

## Clc1ccc(-c2ncc3ccccn23)c(Cl)c1
[1]
  inhibition: 24.3% (inactive)
Mutant strain inhibition
  inhibition: 2.24%

## O=C(O)c1ccc(NC(=O)c2cccs2)cc1
[1]
  inhibition: -8.36% (inactive)
Mutant strain inhibition
  inhibition: 1.63%

## COC(=O)C1C(=O)NCC1c1ccc(C)cc1 (configuration not stated)
[1]
  inhibition: 19.4% (inactive)
Mutant strain inhibition
  inhibition: 13.7%

## Cc1ccc2nsnc2c1S(=O)(=O)N1CCCC1C(=O)O (configuration not stated)
[1]
  inhibition: 2.57% (inactive)
Mutant strain inhibition
  inhibition: -0.55%

## COC(=O)c1c(C)[nH]c(C)c1-c1ccc([N+](=O)[O-])cc1
[1]
  inhibition: 53% (inactive)
Mutant strain inhibition
  inhibition: 55.8%
